Assay outcomes: PubChem BioAssay, National Center for Advancing Translational Sciences (NCATS)
Pf growth 48h = inhibits P. falciparum growth in the first generation, 48 h. Potency, µM (doses to about 28.7 µM), most hits filed as inhibitors. hit rate 5.9% among 310,000. P. falciparum luciferase growth in erythrocytes, 48 h
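Cell-based growth assay: transgenic P. falciparum expressing firefly luciferase, cultured in red cells within RPMI 1640 containing 0.5% w/v Albumax, 24 mM bicarbonate and gentamycin. A drop in luciferase activity indicates inhibition.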
Pf growth 96h = inhibits malaria parasite growth, 96 h. P. falciparum luciferase reporter growth, 96 h. Potency, µM (doses to about 28.7 µM), usual class: inhibitors. hit rate 6.9% among 320,000
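Delayed-death screen, second-generation endpoint: infected erythrocytes, 2% hematocrit, 0.05% parasitemia final; 96 hours at 37 C, 5% CO2; luciferase detection reagent; luminescence decrease equals reduced growth.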
Shiga inhibitor = Shiga toxin inhibition; Vero cells, Shiga toxin protein synthesis inhibition reporter; inhibition, % at 38.7 µM; hit rate 9.2% among 290,000; AID 2315; in the data active means inhibition mostly above about 28%, no sharp cut-off; inactive means mostly below about 43%
AMA1 RON2 block = AMA1-RON2 (P. falciparum) interaction inhibition | AlphaScreen AMA1-biotinylated RON2 peptide binding | Potency, µM (top dose mostly 58.2 µM), actives largely listed as inhibitors | hit rate 0.2% among 360,000; further: nearly all actives have a fitted effect of over 45% in size
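AMA1 (3D7) with his tag at 25 nM final met compounds first, then biotinylated RON2 peptide at 25 nM; detection used donor plus acceptor beads, 10 µg/mL apiece, read by AlphaScreen after 30 min at room temperature.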
Cycloheximide cs = counter-screen for Shiga toxin inhibitors: cycloheximide protein synthesis inhibition; hit rate 12% among 300,000; cell reporter, cycloheximide protein synthesis inhibition counterscreen; max response, %; in the data active means max response mostly above about 13%, no sharp cut-off; inactive means mostly below about 14%; further: read at 38.3 µM for the half of the compounds with a filed dose
SARS PLpro yeast = SARS-CoV PLP inhibition in yeast. S. cerevisiae expressing SARS-CoV PLpro, growth rescue. Potency, µM (top dose mostly 32.9 µM), usual class: activators. hit rate 0.19% among 330,000. AID 485353; calls by dose curve; further: nearly all actives have a fitted effect of over 55% in size
Of the large screens only hits and unclear results are named; the others gave an inactive call. Compounds with a hit are over-represented: about 19% of the library has one in this group of screens. Unless noted, the call rests on the fitted dose curve; in most records, active means well fitted curve in the direction sought with a large enough effect; inconclusive means small, poorly fitted or top-dose-only effect, or another doubt; inactive means no such curve, though single readings can be large; an effect the other way counts as inactive or inconclusive.

CC1=NN(c2nc(N)nc(/C(C#N)=C/c3ccc([N+](=O)[O-])o3)n2)C(C)(C)C1	none (no result: Pf growth 48h, Pf growth 96h, Shiga inhibitor, Cycloheximide cs, SARS PLpro yeast)
CCc1nc2ccccc2c(C(=O)OCC(=O)Nc2ccc(S(=O)(=O)N3CCOCC3)cc2)c1C	Pf growth 48h 9.3µM
COc1ccc(C2C3=C(CC(C)(C)CC3=O)N(C)C3=C2C(=O)CC(C)(C)C3)cc1OC	Pf growth 96h 13.1µM
COc1ccc(C2=Nn3c(nnc3C3CCCCC3)SC2)cc1OC	Pf growth 96h 4.7µM (no result: Pf growth 48h)
COc1ccc(C2c3[nH]c4ccccc4c3CCN2C(=O)c2ccccc2C(C)=O)c(F)c1 (stereo not drawn)	Pf growth 48h inconclusive, Shiga inhibitor 29.0, Cycloheximide cs 18.3
Cc1cccc(NC(=O)CCC2CCN(Cc3nccs3)CC2)c1	Pf growth 96h 9.28µM
Clc1ccc2nc(CSc3nnc(-c4c[nH]c5ccccc45)o3)cn2c1	none (no result: Pf growth 48h, Pf growth 96h, Shiga inhibitor, Cycloheximide cs, SARS PLpro yeast)
Nc1nc2n(n1)C(c1cccs1)CC(c1ccc(F)cc1)N2 (stereo not drawn)	none
Cc1nnc(SCC(=O)Nc2cccc([N+](=O)[O-])c2)n1CC1CCCO1 (stereo not drawn)	none
O=C1C=C(c2ccc3ncccc3c2)C[C@@H](c2ccc(Cl)cc2)C1	Pf growth 96h inconclusive (no result: Shiga inhibitor, Cycloheximide cs)
Oc1ccccc1CN1CCCC(N2CCN(c3cccc(C(F)(F)F)c3)CC2)C1 (stereo not drawn)	Pf growth 48h 1.5µM (no result: Shiga inhibitor)
Cc1cnc(NC(=O)CCCNC(=O)c2ccc(Cl)cc2)s1	none (no result: Shiga inhibitor, Cycloheximide cs)
CCOC(=O)C1CCN(C(=O)COC(=O)COc2ccc(Cl)cc2)CC1	none
CCc1nc(SCC(=O)c2cccs2)c2oc3ccccc3c2n1	Cycloheximide cs 27.2
O=C(COC(=O)CNC(=O)c1cccc([N+](=O)[O-])c1)Nc1nc2ccccc2s1	Cycloheximide cs 15.0
O=C(COC(=O)C1CC1)Nc1ccc2c(c1)OCO2	Cycloheximide cs 35.6
CCOC(=O)Cc1c(C)nc2c(-c3cccc(Br)c3)cnn2c1C	Pf growth 96h inconclusive
O=c1c(Cc2c(F)cccc2Cl)c(O)ccn1Cc1ccc2c(c1)OCO2	none
c1csc(-c2noc(CN3CCc4sccc4C3)n2)c1	Shiga inhibitor 39, Cycloheximide cs 34
CCCNC(=O)CN1C(=O)NC(CC)(c2ccc(F)cc2)C1=O (stereo not drawn)	none
CC(C)CC(O)C1CCN(C(=O)CCc2nnc(-c3ccccc3)o2)CC1 (stereo not drawn)	none
Cc1cc([N+](=O)[O-])ccc1NC(=O)COc1nsnc1N1CCOCC1	Pf growth 48h 1.9µM
O=c1c(O)c(-c2ccccc2O)oc2cc(O)cc(O)c12	none (no result: Pf growth 48h, Pf growth 96h, AMA1 RON2 block, SARS PLpro yeast)
COc1ccc(NC(=S)N2CCC(N(C)CC3CCCO3)CC2)cc1 (stereo not drawn)	none
COC(CNc1cc(=O)oc2ccccc12)OC	none (no result: Pf growth 48h)
Cc1c(N=N/C(C(=O)Nc2ccccc2)=C(/O)c2ccccc2)c(=O)n(-c2ccccc2)n1C	Pf growth 48h inconclusive, Pf growth 96h 3.7µM
O=C(Nc1ccc2c(c1)[C@@H]1C[C@@H](CC(=O)N3CCOCC3)O[C@@H](CO)[C@@H]1O2)NC1CCCC1	none (no result: Pf growth 48h, Pf growth 96h, Shiga inhibitor, Cycloheximide cs, SARS PLpro yeast)
Cc1ccc(C)c(NC(=O)c2cnn(-c3ccccc3)c2C)c1	Pf growth 96h inconclusive, Cycloheximide cs 40 (no result: Shiga inhibitor)
COCC(=O)N1CCC(Oc2ccc(C(=O)N(C)CCCC3CCCC3)cc2)CC1	Cycloheximide cs 22
COc1ccc(NC(=O)C=C(C)C)cc1Cl	Pf growth 96h inconclusive, Shiga inhibitor 102, Cycloheximide cs 29 (no result: SARS PLpro yeast)
N#C/C(=N\Nc1ccc(Cl)c(Cl)c1)C(=O)C1CC1	Cycloheximide cs 35
Cc1ccccc1NC(=O)C(=O)NC(C)CCc1ccccc1 (stereo not drawn)	none
CSc1nsc(SCC(=O)NC2CCCCC2)n1	Cycloheximide cs 27 (no result: Pf growth 96h)
Brc1cccc2sc(N3CCCC3)nc12	Cycloheximide cs 34
C=CCN(CC=C)S(=O)(=O)c1ccc2nc(NC(=O)C(C)C)sc2c1	Pf growth 48h inconclusive (no result: Pf growth 96h)
CCc1nc2c(OCc3ccc(C(=O)N(C)C)cc3)cccn2c1N(C)C(=O)c1ccc(C)cc1	none (no result: Pf growth 48h, Pf growth 96h, Shiga inhibitor, Cycloheximide cs, SARS PLpro yeast)
COc1ccc2c(C(=O)CN3CCN(c4ccccc4)CC3)c[nH]c2c1	none (no result: Pf growth 48h)
O=C(Cn1cc(C(=O)C(F)(F)F)c2ccccc21)NCc1ccco1	Pf growth 96h inconclusive, Cycloheximide cs 47
Cc1ccc(S(=O)(=O)N(C)/N=C2/C(=O)N(CC(=O)O)c3ccccc32)cc1	Pf growth 96h inconclusive
C/C(=N\NC(=O)c1cc(C(C)(C)C)[nH]n1)C12CC3CC(CC(C3)C1)C2	Pf growth 48h 2.6µM, Cycloheximide cs 23
CC(=O)c1sc(-c2ccc(Cl)cc2)cc1N	Pf growth 96h inconclusive, Shiga inhibitor 35.5, Cycloheximide cs 26.6
C(=N\N=C\c1cccs1)/c1cccs1	Pf growth 96h inconclusive, Shiga inhibitor 71, Cycloheximide cs 45
Cc1c(Cl)c(=O)n2c(=O)c(Cl)c(C)n12	none
CCCCn1c(O)c(/C(CC)=N/N2CCCCC2c2cccnc2)c(=O)[nH]c1=S (stereo not drawn)	Pf growth 48h 9.3µM, Pf growth 96h 2.9µM
O=S(=O)(Nc1ccccn1)c1ccc(C2CCCCC2)cc1	Pf growth 96h 9.3µM, AMA1 RON2 block inconclusive
CC1CC(C)(C)CC2(C1)NC(=O)N(CC(=O)N1CCN(Cc3ccc(C#N)cc3)CC1)C2=O (stereo not drawn)	none (no result: Shiga inhibitor, Cycloheximide cs)
N#Cc1ccc(-c2csc(N3CCC(C(N)=O)CC3)n2)cc1	none (no result: Shiga inhibitor, AMA1 RON2 block, Cycloheximide cs, SARS PLpro yeast)
O=C1/C(=C/c2cccc(Cl)c2)SC(=S)N1CCC(=O)N1CCCCC1CCO (stereo not drawn)	Pf growth 48h inconclusive, Pf growth 96h inconclusive
CC(C)(C)NC(=O)C(c1ccc(F)cc1)N(Cc1ccco1)C(=O)Cn1nnc(-c2cccs2)n1 (stereo not drawn)	Pf growth 48h 5.86µM, Pf growth 96h inconclusive
O=S(=O)(c1ccc(F)c(F)c1)N1CCN(S(=O)(=O)c2cccs2)CC1	none
O=C(Cn1cnc2ccccc2c1=O)c1ccc(OC(F)F)cc1	Shiga inhibitor 57, Cycloheximide cs 34
COCC(=O)n1nc(-c2ccccc2)nc1NCc1ccc(F)cc1	Pf growth 48h inconclusive, Shiga inhibitor 47.2 (no result: Pf growth 96h)
Cc1ccccc1NC1=C/C(=N\S(=O)(=O)c2ccc(C(=O)O)cc2)c2ccccc2C1=O	Pf growth 48h 2.6µM, Pf growth 96h inconclusive, Shiga inhibitor 36
